# Source: PubChem BioAssay (Broad Institute)
# An excerpt weighted towards active compounds, which were near 6.7% of everything screened.
# Pf Dd2 inh: P. falciparum Dd2 growth inhibition; SYBR Green, 72 h; hits give low values; 2.3% of 94,000 active; activity change, % at 10 µM; in the data active = activity change below about -80%; inconclusive = no clear call, values can overlap the other calls
# C diff growth: inhibitors of Clostridium difficile growth; Clostridium difficile clinical isolate growth, OD600, 24 h; hits give low values; 0.25% of 86,000 active; growth activity, negative = inhibition, % at 16 µg/mL (by protocol);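 active = mean growth activity at or below -80% and every replicate also at or below -80%; inconclusive = mean at or below -80% but some replicate above -80%; inactive = mean growth activity above -80%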;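 also: 0% = DMSO wells and -100% = levofloxacin 16 µg/mL wells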
# T cruzi growth: T. cruzi proliferation inhibition; inhibition, % at 8.34 µM; T. cruzi beta-gal in NIH3T3, GalScreen luminescence, 90 h; 5.9% of 77,000 active;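 active = mean inhibition above about 93%, with at least 55% of replicates each passing it, limit read from the data, passing the limit was not always enough; inconclusive = only one of those two conditions holds; inactive = neither condition holds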
# An asterisk follows results filed as active; ? = inconclusive; . = not tested or not shown.
SMILES,Pf Dd2 inh,C diff growth,T cruzi growth
COc1cccc(C#Cc2ccc([C@@H]3[C@@H](CO)N(C(=O)C4CCCCC4)[C@H]3C#N)cc2)c1,-77.6,0.5,87.9
CCCN(C)C[C@H]1OCCCC[C@H](C)Oc2ccc(NS(=O)(=O)c3c(C)noc3C)cc2C(=O)N([C@@H](C)CO)C[C@@H]1C,-88.9*,-2.7,72.3
CC=Cc1ccc2n(c1=O)C[C@H]1[C@H](CO)[C@@H](C(=O)NCc3ccccc3F)N(S(C)(=O)=O)[C@@H]21 (mixture of isomers),6.5,-2.4,47.0
CO[C@H]1CN(C)C(=O)c2cc(NC(=O)c3ccc(Oc4ccccc4)cc3)ccc2OC[C@@H](C)NC[C@@H]1C,-90.0*,-6.4,-35.5
O=C(c1cccc(F)c1)N1CC(=O)N2[C@H](CO)[C@H](c3ccc(/C=C/c4ccccc4)cc3)[C@@H]2C1,-17.4,50.7,.
CN1c2ccc(Br)cc2[C@H]2[C@H](CCN2C(=O)Nc2ccc(F)cc2)[C@@H]1CO,12.2,-94.4*,28.5
COCC(=O)Nc1ccc2c(c1)C(=O)N(C)C[C@@H](OC)[C@@H](C)CN(C(C)=O)[C@H](C)CO2,-18.9,-5.2,35.9
C[C@@H]1CN([C@H](C)CO)C(=O)c2cc(NC(=O)Cc3ccccc3)ccc2O[C@@H](C)CCCCO[C@H]1CN(C)Cc1ccc(C(F)(F)F)cc1,?,.,-16.3
C[C@@H]1CN([C@H](C)CO)C(=O)c2c(c3ccccc3n2C)-c2ccccc2CO[C@H]1CN(C)Cc1cccc(C(F)(F)F)c1,-84.1*,3.4,.
COc1ccc2c3c(n(C)c2c1)[C@@H](CO)N(Cc1ccc(F)cc1)CC31CCN(CC2CCOCC2)CC1,-48.6,4.5,.
Cc1noc(C)c1NC(=O)Nc1ccc2c(c1)CC(=O)N([C@@H](C)CO)C[C@H](C)[C@@H](CN(C)Cc1ccccc1)O2,-11.7,0.5,-10.6
CC(C)NC(=O)Nc1ccc2c(c1)CC(=O)N([C@@H](C)CO)C[C@@H](C)[C@H](CN(C)C(=O)Nc1ccccc1)O2,12.0,-13.7,24.9
C[C@H]1CN([C@@H](C)CO)C(=O)c2c(c3ccccc3n2C)-c2ccccc2CO[C@H]1CN(C)C(=O)Nc1ccccc1C(F)(F)F,-84.4*,-0.1,.
CC(C)(O)C#Cc1cccc(-c2nc(C(=O)N[C@@H]3CCN(Cc4ccccc4)C3)cc3c2[C@@H](CCO)N(S(=O)C(C)(C)C)C3)c1 (stereo partly drawn),-72.4,2.8,.
C[C@@H]1CCCCO[C@H](CN(C)C(=O)Nc2ccc(C(F)(F)F)cc2)[C@H](C)CN([C@@H](C)CO)C(=O)c2cc(NC(=O)Nc3ccccc3)ccc2O1,-81.6*,-0.4,.
CO[C@H]1CC[C@@H]2CCN(C)C(=O)[C@@H](C)N(C)C(=O)c3cc(C#N)ccc3OC[C@@H]1O2,.,7.2,58.0
C#CCNC(=O)C1=C[C@@H](C(C)(C)C)C[C@@H](OCCCCO)O1,.,-6.1,.
CN1CCCCN2[C@@H](CO)[C@@H](c3ccc(C#Cc4ccccc4F)cc3)[C@@H]2C1,-47.0,9.6,93.2
C[C@@H]1CN([C@H](C)CO)S(=O)(=O)c2ccc(/C=C/c3ccccc3)cc2O[C@H]1CN(C)C(=O)Nc1cc(F)ccc1F,-84.5*,10.6,.
CC(C)NC(=O)N(C)C[C@@H]1Oc2cc(C#Cc3ccccn3)ccc2S(=O)(=O)N([C@H](C)CO)C[C@@H]1C,-40.9,-1.0,4.6
C[C@H]1CN([C@@H](C)CO)C(=O)c2cccc(NC(=O)CCCCCC(=O)Nc3ccccc3N)c2O[C@H]1CN(C)CC1CCCCC1,-82.9*,-3.4,.
CCCNC(=O)N1C[C@@H](O)COC[C@H]2O[C@@H](CC(=O)N3CCC(Cc4ccccc4)CC3)CC[C@@H]21,-40.7,6.8,49.7
C[C@@H]1CN([C@H](C)CO)C(=O)c2cc(NC(=O)Nc3ccc4c(c3)OCO4)ccc2O[C@@H](C)CCCCO[C@@H]1CN(C)Cc1ccc(Cl)c(Cl)c1,-87.8*,6.3,71.0
O=C(c1cccc(F)c1)N1CC[C@@H]2[C@H](CO)Nc3ccc(-c4cccc(F)c4)cc3[C@@H]21,5.3,25.8,43.1
C[C@@H]1CN([C@H](C)CO)C(=O)c2cc(C#CC3CCCCC3)cnc2O[C@H]1CN(C)S(=O)(=O)c1cccc(F)c1,-22.3,14.3,.
SMILES,Pf Dd2 inh,C diff growth,T cruzi growth
COc1ccc2c3c([nH]c2c1)[C@H](CO)NCC31CCN(C(=O)C2CCOCC2)CC1,45.6,1.7,.
COc1cccc(NC(=O)N(C)C[C@@H]2Oc3cc(C#Cc4ccccc4)ccc3S(=O)(=O)N([C@@H](C)CO)C[C@@H]2C)c1,-90.7*,-7.0,?
COc1ccc(S(=O)(=O)N(C)C[C@H]2OCCCC[C@@H](C)Oc3ccc(NC(=O)Nc4ccc(F)cc4)cc3C(=O)N([C@@H](C)CO)C[C@@H]2C)cc1,-65.9,1.4,?
O=C(C[C@@H]1CC[C@H]2[C@@H](COC[C@@H](O)CN2Cc2cc(F)cc(F)c2)O1)NCc1cccc(F)c1,-10.1,.,73.0
C[C@@H]1CN([C@H](C)CO)C(=O)c2cc(NS(=O)(=O)c3ccccc3)ccc2O[C@@H](C)CCCCO[C@H]1CN(C)Cc1ccc(C(=O)O)cc1,36.1,2.2,36.7
C[C@@H]1CN([C@@H](C)CO)C(=O)c2cc(C#Cc3ccccc3F)cnc2O[C@@H]1CN(C)C(=O)C1CCC1,-40.3,3.3,89.9
C[C@@H]1CCCCO[C@@H](CN(C)S(=O)(=O)c2ccc(Cl)cc2)[C@H](C)CN([C@@H](C)CO)C(=O)c2cc(NC(=O)Nc3ccc(F)cc3)ccc2O1,-72.6,-0.6,89.4
C[C@H]1CN([C@@H](C)CO)C(=O)c2cc(NC(=O)Nc3ccc(F)cc3)ccc2O[C@@H]1CN(C)Cc1ccc(Oc2ccccc2)cc1,1.6,0.7,46.2
COc1cccc(C(=O)N2C[C@H]3[C@@H](c4ccccc42)[C@H](CO)N3C(C)=O)c1,10.6,-2.7,22.2
CCCN(C)C[C@H]1OCCCC[C@H](C)Oc2ccc(NS(=O)(=O)c3ccc(C)cc3)cc2C(=O)N([C@@H](C)CO)C[C@@H]1C,-89.6*,3.9,33.5
C[C@H]1CN([C@@H](C)CO)C(=O)CCCn2nncc2CO[C@@H]1CN(C)S(=O)(=O)c1ccccc1F,8.7,2.8,-9.9
O=C(C[C@@H]1CC[C@H]2[C@@H](COC[C@H](O)CN2C(=O)Nc2ccc(Cl)c(Cl)c2)O1)NCc1ccc(F)cc1,8.0,-83.7*,14.8
C[C@@H]1CN([C@@H](C)CO)S(=O)(=O)c2ccc(-c3cccc(C#N)c3)cc2O[C@H]1CN(C)C(=O)Nc1cc(F)ccc1F,-24.5,1.9,.
O=C(C[C@H]1CC[C@H]2[C@@H](COC[C@H](O)CN2C(=O)Nc2ccc(Cl)c(Cl)c2)O1)NCc1ccc(F)cc1,-33.7,-93.7*,57.5
COc1ccc(CN(C)C[C@H]2Oc3ccc(NS(=O)(=O)c4c(C)noc4C)cc3C(=O)N([C@H](C)CO)C[C@H]2C)cc1,23.5,-1.4,20.5
COc1ccc(CN(C)C[C@H]2OCCCC[C@H](C)Oc3ccc(NC(=O)Nc4ccc(C(F)(F)F)cc4)cc3C(=O)N([C@@H](C)CO)C[C@@H]2C)cc1,-42.5,9.4,52.7
Cc1ccc(-c2ccc(C3[C@@H]4CN(S(=O)(=O)c5cccc(C)c5)C[C@H]3N4)cc2)cc1 (stereo partly drawn),-42.5,-94.9*,.
CCNC(=O)C[C@H]1CC[C@H]2[C@@H](COc3ccc(NC(=O)Nc4c(C)noc4C)cc3C(=O)N2C)O1,7.9,4.0,-28.2
CC(C)NC(=O)N1[C@H](CO)[C@@H]2c3ccccc3N(C(=O)C3CCC3)C[C@@H]21,7.8,-2.7,15.2
C[C@@H]1CN([C@H](C)CO)C(=O)c2cc(NC(=O)C3CCCCC3)ccc2O[C@@H](C)CCCCO[C@@H]1CN(C)C(=O)Nc1cccc2ccccc12,-90.9*,6.7,64.2
Cc1ccc(S(=O)(=O)NCC[C@H]2CC[C@H](NC(=O)c3cccc(F)c3)[C@H](CO)O2)cc1,19.9,.,25.6
